# From PubChem
# The entries come from a sample that favours hits as a whole.
# Pf Dd2 inh: qHTS Primary assay for Inhibitors of Plasmodium falciparum Dd2 growth in vitro. hit rate 4.3% among 120,000. P. falciparum Dd2 growth, SYBR Green, 72 h. Potency, µM (highest dose often 28.9 µM), for the others: at the top dose activity, negative = inhibition, most hits filed as inhibitors; active = well fitted inhibition curve with a large enough effect;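 also: plate controls were DMSO vehicle for no effect and reference drug for full effect; nearly all actives have a fitted effect of over 65% in size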
#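 Infected erythrocytes (Dd2, 0.3% parasitemia, 2.5% hematocrit final) are added to compound in RPMI-1640/Albumax II medium, grown 72 h at 37C in low oxygen, then lysed with saponin/Triton-X containing SYBR Green and read by fluorescence.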
# An asterisk follows results filed as active; i = inactive; [ ] = dose if it differs, or a comment. Potency is read from the fitted curve at half-maximal effect.
SMILES,Pf Dd2 inh
Cc1ccsc1C(=O)N1CCC(C2CCN(S(C)(=O)=O)CC2)C1 (stereo not given),-8%
COc1ccc(Cl)cc1-c1nc(C2CC(=O)N(c3ccc(F)cc3)C2)no1 (stereo not given),11µM*
O=C1NCCCCCCN(S(=O)(=O)c2cccnc2)[C@H]2C[C@H](c3nc(-c4cccnc4)no3)C[C@@H]12,2.8µM*
CCn1nc(-c2ccc3c(c2)OCCO3)nc1N(C)C,-23%
COc1ccc(Cl)cc1C(=O)NCc1nnc2ccc(-c3ccc(C)c(C)c3)nn12,-16%
COc1ccc(Cn2c(C(=O)O)c(CNC3CCCC3)c3ccc(OC)cc32)cc1,-22%
CCc1nc2c(c(-c3ccc(Cl)cc3)n1)CN(Cc1cccc3ccccc13)CC2,-1%
COc1ccc(-c2nnc(SCC(=O)NCc3ccccc3)nc2-c2ccc(OC)c(OC)c2)cc1OC,8.9µM*
CCc1noc(C)c1C(=O)N1CCCC(CO)(CC=C(C)C)C1 (stereo not given),-13%
Cc1ccc(-n2c(C3CCN(C(=O)c4cccc(Cl)c4)CC3)n[nH]c2=O)cc1,-8%
COC[C@H]1NC(=O)CC[C@H]1C(=O)Nc1cccc(OC(F)(F)F)c1,-14%
CCc1ccc(N2C(=O)CSC23C(=O)N(Cc2ccc(C)cc2)c2ccccc23)cc1 (stereo not given),-21%
OCc1ccc(CN2Cc3[nH]cnc3C[C@H]2c2nc(-c3ccncc3)no2)o1,14µM*
CN(Cc1ccc2nsnc2c1)Cc1nc(Cc2cccc(C(F)(F)F)c2)no1,-6%
COCC1CN(C)CC12CCN(C(=O)c1cnco1)CC2 (stereo not given),-11%
CCOc1ccc(C(=O)NCCn2cc(SCC(=O)Nc3ccccc3)c3ccccc32)cc1,4.5µM*
Cc1noc([C@H]2CCN(C(=O)c3ccnn3C)C[C@H]2NC(=O)C2CC2)n1,i[5.79 µM]
CC1=C[C@@H](CNC2CCOCC2)[C@H](C(C)C)C[C@H]1Cc1nc2ccccc2[nH]1,-13%[44.1 µM]
COc1ccc(-c2noc(-c3cccn3CC(=O)Nc3ccc(C)c(C)c3)n2)cc1F,i
c1ccc(Cn2cc(CN3CCCC3)c(-c3ccc4c(c3)OCO4)n2)cc1,11µM*
Cc1ccc(Oc2c(C(F)(F)F)oc3cc(OCC(=O)NC4CCCCC4)ccc3c2=O)cc1,-30%
O=C([C@H]1CCC[C@H](O)C1)N(CCc1ccc(Cl)cc1)Cc1cccnc1,-14%
COCCN1C(=O)c2ccccc2C(C(=O)NCc2ccccc2F)C12CCCCC2 (stereo not given),-25%
CCOC(=O)C1CCCN(C(=O)C2CC(c3ccc(OC)c(OC)c3)CN(C(=O)COC)C2)C1 (stereo not given),i
Cc1cccc(NC(=O)Cn2cccc2-c2nc(-c3ccc(F)cc3)no2)c1C,-14%
SMILES,Pf Dd2 inh
CN1CCN(C(=O)c2cnn(-c3ccc(F)cc3F)c2C2CCN(C(=O)OC(C)(C)C)CC2)CC1,16%
CCOC(=O)C1CCN(C(=O)c2nn(-c3ccc(C)cc3)c(=O)c3c2c2ccccc2n3C)CC1,i
Cc1cccc(C)c1NC(=O)c1ccc2c(c1)nnn2C1CCCC1,10%
O=C(c1cc(COc2c(F)cccc2F)on1)N1CCCCC1CCc1ccccc1 (stereo not given),-17%
CN1CCCCCCN(C(=O)c2ccoc2)[C@H]2CCC[C@H]2C1=O,3%
O=C(CC1CCN(C(=O)Cc2cccc(F)c2)C1)NC1CC1 (stereo not given),i
CCc1nc2c(=O)n(CC(=O)N3CCN(c4ccccc4F)CC3)nc(C)c2s1,0%
CCNC(=O)N[C@H]1[C@H](O)[C@H](O)C[C@@H]1C1CCCCC1,-19%[44.1 µM]
CCC(=O)N1CCc2cc(Br)cc(S(=O)(=O)N3CCC(C(=O)Nc4ccc(OC)cc4)CC3)c21,-27%
COc1ccc(CCN2C(=O)c3[nH]nc(-c4ccccc4O)c3C2c2ccc(O)c(OC)c2)cc1 (stereo not given),10µM*
Cn1nccc1C(=O)N1CCC2(CC1)OCCN(Cc1ccccc1F)C2=O,-8%[44.1 µM]
O=C1CC(c2ccccc2)N(C(=O)CNC(=O)c2cccs2)CCCCCN1 (stereo not given),13%
O=C(Cn1cccc1-c1nc(-c2ccccc2)no1)Nc1cc(F)cc(F)c1,10%
CC(C)N1CC[C@H](c2nc3ccc(C#N)cc3[nH]2)C1,-16%[44.1 µM]
CCCNC(=O)NCC1c2cc(OC)c(OC)cc2CCN1C(=O)NCC (stereo not given),-18%
COc1ccc(NC(=O)CCC2CCCN(C(=O)c3ncoc3C)C2)c(C)c1 (stereo not given),31%
Cc1nc(N2CCC(NC(=O)CNC(=O)c3ccccc3)CC2)cc(C(F)(F)F)n1,-19%
NCC(=O)N1Cc2ccccc2CC2(CCCN(CC3CCCC3)C2)C1 (stereo not given),7.9µM*
